Test results from paper PMC4336329 (PLoS ONE, 2015).
Among all 310,000 compounds or so, about 14,000 (4.5%) showed an effect of 50% or more. Effects have a minus sign here. What follows is part of a selection rich in strong results, with near analogues and random picks from the rest.

target: human ether-à-go-go-related gene (hERG) potassium channel (human, UniProt Q12809); experiment: primary screen, population patch clamp on CHO cells stably expressing hERG; higher = less effect of the substance
Sequence (Q12809 whole entry, looked up): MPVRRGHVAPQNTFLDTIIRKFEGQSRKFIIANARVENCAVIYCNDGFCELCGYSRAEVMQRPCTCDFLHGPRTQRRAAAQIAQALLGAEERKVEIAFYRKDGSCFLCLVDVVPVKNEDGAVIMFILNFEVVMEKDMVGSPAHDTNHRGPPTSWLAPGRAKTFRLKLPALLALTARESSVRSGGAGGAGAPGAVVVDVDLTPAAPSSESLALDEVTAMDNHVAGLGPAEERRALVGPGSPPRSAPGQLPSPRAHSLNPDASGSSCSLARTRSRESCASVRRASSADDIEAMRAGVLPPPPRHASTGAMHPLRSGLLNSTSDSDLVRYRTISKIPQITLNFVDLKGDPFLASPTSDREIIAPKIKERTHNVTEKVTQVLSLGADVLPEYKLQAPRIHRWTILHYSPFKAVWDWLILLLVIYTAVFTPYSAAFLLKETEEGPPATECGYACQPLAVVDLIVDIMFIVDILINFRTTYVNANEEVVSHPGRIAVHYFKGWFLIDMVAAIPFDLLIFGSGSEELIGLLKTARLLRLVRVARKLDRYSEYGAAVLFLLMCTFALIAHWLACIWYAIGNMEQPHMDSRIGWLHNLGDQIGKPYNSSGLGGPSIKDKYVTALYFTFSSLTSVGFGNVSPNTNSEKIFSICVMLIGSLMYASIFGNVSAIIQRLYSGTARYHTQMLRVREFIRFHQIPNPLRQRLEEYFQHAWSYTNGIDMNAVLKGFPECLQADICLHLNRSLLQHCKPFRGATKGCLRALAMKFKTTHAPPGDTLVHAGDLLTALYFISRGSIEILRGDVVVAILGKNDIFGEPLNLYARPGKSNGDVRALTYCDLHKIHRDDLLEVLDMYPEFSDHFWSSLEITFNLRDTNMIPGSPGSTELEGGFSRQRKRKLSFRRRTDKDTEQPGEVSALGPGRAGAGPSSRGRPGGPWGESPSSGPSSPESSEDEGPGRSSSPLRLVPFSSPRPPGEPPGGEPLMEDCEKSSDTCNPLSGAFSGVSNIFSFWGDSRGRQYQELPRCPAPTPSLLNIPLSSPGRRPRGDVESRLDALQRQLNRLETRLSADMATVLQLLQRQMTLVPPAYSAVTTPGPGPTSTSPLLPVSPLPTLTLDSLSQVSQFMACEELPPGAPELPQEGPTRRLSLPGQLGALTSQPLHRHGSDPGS
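Note: peak tail current of the secondary pulse compared with the same well before compound.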

| Compound | hERG current change (%, negative = inhibition) at 10uM [%] |
| --- | --- |
| CCN1CCN(C(c2ccc(F)cc2)c2nnnn2Cc2cccs2)CC1 (stereo not shown) | -59.4 |
| O=[N+]([O-])c1ccc2[nH]nc(-c3ccccc3)c2c1 | 9.26 |
| CCOC(=O)c1c(CSc2nc(C)cc(C)c2C#N)n(C)c2cc(Br)c(OC(C)=O)cc12 | 8.76 |
| CC(=O)NN1C(=O)/C(=C/c2ccc(Br)o2)SC1=S | 2.1 |
| COc1ccc(CCN2C(=O)c3cccc4cccc(c34)C2=O)cc1OC | 12.9 |
| Cc1ccc(-n2nnnc2SCC(=O)NNC(=O)c2ccco2)cc1C | 24.3 |
| Cc1nc(C)n(CC(O)COc2ccc(C(=O)c3ccccc3)cc2)n1 (stereo not shown) | -6.4 |
| Cn1c(CCC(=O)Nc2ccc(F)cc2)nc2cc(S(=O)(=O)N3CCOCC3)ccc21 | -17.7 |
| COc1ccc(CNC(=O)Cc2nn(C)c(=O)c3ccccc23)cc1 | -14.2 |
| Cc1ccc2c(C(=O)CN3CC(C)CC(C)C3)c(C)[nH]c2c1 (stereo not shown) | -51 |
| COC(=O)CN1C(=O)C(O)(CC(=O)c2cccc(Br)c2)c2ccccc21 (stereo not shown) | -11.7 |
| Cc1cc(Br)ccc1NC(=O)CN(C)C(=O)c1ccc(-n2cncn2)c([N+](=O)[O-])c1 | -64.4 |
| CC(=O)Nc1ccc(S(=O)(=O)N(Cc2cccnc2)Cc2cc3ccccc3[nH]c2=O)cc1 | 11.4 |
| COc1ccc(O)c(CN2CCN(C/C=C/c3ccccc3)CC2)c1 | -51.9 |
| CCOc1cc(/C=N/NC(=O)Cc2ccc(C(F)(F)F)cc2[N+](=O)[O-])c(Br)cc1OC | 8.3 |
| O=[N+]([O-])c1ccc(-n2nncc2-c2ccccc2)cc1 | -29.4 |
| CCCCn1nnnc1SCC(=O)NNC(=O)C1CCCCC1 | -1.79 |
| O=C(NCCCn1ccnc1)c1cccc(Cl)c1 | 0.459 |
| COc1cccc(N(CC(=O)NCC2CCCO2)C(=O)CNS(=O)(=O)c2ccccc2)c1 (stereo not shown) | 23.1 |
| O=C(O)[C@@H](O)c1ccccc1 | 6.63 |
| Cc1cccc(CSCCNC(=O)c2ccc(N(C)S(=O)(=O)c3ccccc3)cc2)c1 | -4.05 |
| COC(=O)c1ccc(-c2noc(CN(Cc3ccccn3)CC3CCCO3)n2)cc1 (stereo not shown) | -75 |

| Compound | hERG current change (%, negative = inhibition) at 10uM [%] |
| --- | --- |
| COc1cccc(Nc2cc(C)nc3nc(C)nn23)c1 | -12.8 |
| CN(c1ccc(OC(=O)CC2OC(=O)c3ccccc32)cc1)S(=O)(=O)c1ccccc1 (stereo not shown) | -8.52 |
| CCOc1cc(C=O)cc(Br)c1OCC(N)=O | 2.71 |
| O=C(Cn1nnc(-c2ccncc2)n1)N1CCc2ccccc21 | 15.2 |
| c1ccc(-c2[nH]ncc2CN2CCc3ccccc3C2)cc1 | -2.39 |
| CCN1CCN(C(=O)N2CCOCC2)CC1 | 15.5 |
| Nc1nc(COC(=O)C2CC(=O)N(Cc3ccccc3)C2)nc(Nc2ccccc2)n1 (stereo not shown) | -51.9 |
| CCCCN(C)C(=O)c1nc2ccccn2c1CN1CCN(c2ncccn2)CC1 | -10.2 |
| Cc1sc2ncnc(NC3CCN(Cc4ccccc4)CC3)c2c1C | -79.6 |
| Nc1nc(-c2ccc(Cl)cc2)nnc1-c1ccc(Br)cc1 | 41 |
| CCn1c2ccccc2c2cc(NC(=O)CSc3nnc(-c4ccc(OC)cc4)n3N)ccc21 | -10.9 |
| COc1cc(/C=C/C(=O)Nc2cc(S(=O)(=O)N3CCOCC3)ccc2N2CCCC2)cc(OC)c1OC | 24 |
| CCCc1cc(=O)oc2cc(OCC(=O)NC3CCN(Cc4ccccc4)CC3)ccc12 | -60.2 |
| CN1CCN(C(=O)C2=C[C@@H](c3ccc(C(F)(F)F)cc3)C[C@@H](OCc3ccc(CO)cc3)O2)CC1 | -52.6 |
| Cc1cccc(C)c1Nc1nnc(SCC(=O)NC2CCS(=O)(=O)C2)s1 (stereo not shown) | 1.96 |
| Cn1cccc1Cc1nnc(SCC(=O)NCC2CCCO2)n1CCc1ccccc1 (stereo not shown) | -10.8 |
| O=C(NCc1ccc(F)cc1)C(=O)NCC1OCCN1C(=O)c1ccc(Cl)cc1 (stereo not shown) | -43.2 |
| Brc1ccc(CSc2ccc3nnc(-c4ccccn4)n3n2)cc1 | -67.1 |
| CCOC(=O)c1c(NC(=O)CSc2nnnn2-c2ccccc2)sc2c1CC(C)(C)NC2(C)C | -64.3 |
| O=S(=O)(c1cccc(-c2n[nH]c(=S)o2)c1)N1CCOCC1 | 14.9 |
| Cc1ccccc1NC(=O)Cc1nc(COC(=O)c2ccc(Cl)c(S(N)(=O)=O)c2)cs1 | -60.9 |
| Cc1ccccc1NC(=S)/C(=C(\[O-])c1ccc(C)c([N+](=O)[O-])c1)[n+]1ccccc1 | -1.7 |

| Compound | hERG current change (%, negative = inhibition) at 10uM [%] |
| --- | --- |
| CCN(Cc1ccccc1)C(=O)c1cccc(S(=O)(=O)N2CCN(c3ccc(F)cc3)CC2)c1 | -47.2 |
| CCOC(=O)c1c(NC(=O)CSc2nc3ccccc3[nH]2)sc2c1CC(C)(C)NC2(C)C | -45.2 |
| Cc1nc2ncnn2c(C)c1CCC(=O)N1CCN(c2ccccn2)CC1 | -33.3 |
| CCOc1ccc(NC(=O)CN2CCN(CC(=O)Nc3ccc(F)c(F)c3)CC2)cc1 | -78.3 |
| CC(CCc1ccccc1)NC(=O)CCC1CCCC1 (stereo not shown) | -24.5 |
| O=C(c1ccc(F)cc1)N1CCC2(CC1)NCCc1[nH]cnc12 | 4.43 |
| CCc1nnc(NS(=O)(=O)c2ccc(NC(=O)c3ccccc3OC)cc2)s1 | 18.5 |
| CCc1ccc(N(CC)c2ncnc3nc[nH]c23)cc1 | -4.89 |
| CCN1CCN(C(=O)COc2ccc3c(c2)C(=O)CC2(CCN(C(C)=O)CC2)O3)CC1 | 20.5 |
| Cc1ccc(CSCC(Nc2ccc(C(=O)O)cc2[N+](=O)[O-])C(=O)O)cc1 (stereo not shown) | 6.66 |
| CN(C)C1(CNC(=O)c2cccc(S(=O)(=O)Nc3ccc(Br)cc3)c2)CCCCC1 | -66.7 |
| O=C1CC(N(C(=O)c2ccco2)c2cccc(Cl)c2)C(=O)N1c1cccc(Cl)c1 (stereo not shown) | -19.7 |
| CCC/C=N/Nc1nnc(Cc2ccc(OC)c(OC)c2)c(=O)[nH]1 | 27.2 |
| Cc1nc2ccccc2c(=O)n1/N=C/c1ccc(O)cc1 | 10.9 |
| COc1ccccc1-n1cnc2cc(C(=O)NCC3CCCO3)ccc21 (stereo not shown) | -13.7 |
| CCCCN(C)C(=O)c1nc2ccccn2c1CN1CCN(C/C=C/c2ccccc2)CC1 | -83.9 |
| O=C(NCc1ccccc1)/C(=C/c1ccccc1)NC(=O)c1ccco1 | -24.6 |
| Clc1ccc(SCc2nc3ccccc3[nH]2)cc1 | -11.2 |
| CCN1CCN(CCCNC(=O)CCC(=O)N2CCOc3ccccc32)CC1 | -13 |
| CC1CCC2(CC1)NC(=O)N(CC(=O)N(Cc1ccccc1)C(C)(C)C)C2=O (stereo not shown) | 10.6 |
| COc1ccc(CN2CCN(C(=O)c3cccc(OC)c3OC)CC2)cc1OC.O=C(O)C(=O)O | 5.63 |
| Cc1cc(C)cc(NC(=O)COC(=O)CCCC2=NS(=O)(=O)c3ccccc3N2)c1 | -55.9 |

| Compound | hERG current change (%, negative = inhibition) at 10uM [%] |
| --- | --- |
| CCOC(=O)CC1(c2ccc(OC)c(OC)c2)C(=O)c2ccccc2C1=O | -1.97 |
| C=CCSc1nc(N(CC)CC)c2sccc2n1 | -12.4 |
| CC(C)(C)c1ccc(C(=O)NCC(=O)OCc2ccc([N+](=O)[O-])cc2)cc1 | -7.46 |
| Cc1ccc(C(=O)Nc2cnc3ccccn3c2=O)cc1 | -17.2 |
| Cc1cccc(NC(=O)COC(=O)CCCC2=NS(=O)(=O)c3ccccc3N2)c1 | 10.7 |
| CCOC(=O)N1CCN(C(=O)c2ccc(Cl)c(NC(=O)c3cccs3)c2)CC1 | -54.7 |
| CCC/C(=N\NC(=O)CNC(=O)c1ccc(Cl)cc1)c1ccccc1 | -1.56 |
| COc1ccc(C(=O)NC(=S)NNC(=O)COc2ccccc2)cc1 | -2.47 |
| CCN(CC)S(=O)(=O)c1ccc2[nH]c(=O)cc(C(=O)NCC3CCCO3)c2c1 (stereo not shown) | -10.3 |
| O=C(CSc1ccccn1)N1CCN(c2ncc(C(F)(F)F)cc2Cl)CC1 | -63.9 |
| CC1CN(CC(O)COc2ccc(C(C)C)cc2)CC(C)O1.Cl (stereo not shown) | -14.3 |
| COc1ccccc1NS(=O)(=O)c1ccc2oc(SC)nc2c1 | 2.84 |
| O=C(NCc1cccs1)C1CCCN1C(=O)Nc1ccccc1 (stereo not shown) | 21 |
| Cc1ccccc1N1CCN(C(=O)C2CCC(=O)N(C3CCCC3)C2)CC1 (stereo not shown) | -22.5 |
| CCCCCSc1cc(OC)c(CCN(C)C)cc1OC.O=C(O)/C=C\C(=O)O | -57.9 |
| Cn1c(=O)n(C)c2cc(NS(=O)(=O)c3ccc(F)cc3)ccc21 | 1.38 |
| CN(c1ccccc1)c1ccc(/C=C(\CCC(=O)O)c2nc3ccccc3s2)cc1[N+](=O)[O-] | 44.6 |
| CC(C)CC(N)c1cn([C@@H](CCC(=O)O)C(=O)N2CCNCC2)nn1.Cl (stereo partly shown) | 17.2 |
| CC1(C)Cc2c(C#N)c(N3CCN(C(=O)c4ccco4)CC3)nc(-c3ccco3)c2CS1 | -21.6 |
| COc1cc(C(=O)OCC(=O)N2CCC(Cc3ccccc3)CC2)cc(OC)c1OC | -16.9 |
| CC(=O)CCC(=O)N1CCC(n2nccc2NC(=O)c2ccccc2C)CC1 | 9.06 |
| O=C(COC(=O)c1cccnc1Nc1cccc(C(F)(F)F)c1)NCCN1C(=O)CSC1=O | -58.7 |
